Rows were chosen to be rich in hits. Some 1.1% of all compounds tested hit in one or more screens of this group.
HDAC3 inhib: HDAC3 deacetylase inhibitors, primary screen, biochemical, fluorescence, cell-free homogeneous. inhibition, % at 8.3 µM. recombinant HDAC3, fluorogenic peptide/trypsin coupled. AID 2718, 2010. hit rate 0.15% among 320,000; in the data active = inhibition above about 26%, passing the limit was not always enough
C-LANA FP: inhibitors of KSHV C-LANA binding to DNA, primary screen, biochemical, fluorescence polarization, FAM-LBS DNA, MBP-C-LANA, single point | hit rate 0.078% among 340,000 | inhibition, % at 9 µM | AID 504423, 2011;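 active = highest replicate inhibition at or above 60% at 9 µM, even if other replicates fall short; inactive = all replicates below 60% inhibition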;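 also: 0% = neutral control wells and 100% = 4 µM acridine orange control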
Keap1-Nrf2 PPI: Keap1-Nrf2 protein-protein interaction inhibitors, primary screen, biochemical, fluorescence polarization, single point; hit rate 0.15% among 340,000; Kelch-like ECH-associated protein 1 (Homo sapiens), Q14145; AID 504523, 2011; Keap1 Kelch-Nrf2 peptide fluorescence polarization, 1536-well; inhibition, % at 9.4 µM; in the data active = inhibition above about 12%;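 also: human Keap1 Kelch domain with fluorescein labeled Nrf2 9mer peptide probe; 0% = neutral control wells and 100% = peptide positive control; higher means more block of Keap1 binding to Nrf2 peptide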
NSD2 inh: NSD2 histone methyltransferase inhibitors, primary screen, biochemical, AlphaScreen, single concentration, set 2 | NSD2 peptide methylation, 120 min | inhibition, % at 12.5 µM | hit rate 0.54% among 310,000; in the data active = inhibition above about 50%
Target sequence (O96028 whole entry, looked up): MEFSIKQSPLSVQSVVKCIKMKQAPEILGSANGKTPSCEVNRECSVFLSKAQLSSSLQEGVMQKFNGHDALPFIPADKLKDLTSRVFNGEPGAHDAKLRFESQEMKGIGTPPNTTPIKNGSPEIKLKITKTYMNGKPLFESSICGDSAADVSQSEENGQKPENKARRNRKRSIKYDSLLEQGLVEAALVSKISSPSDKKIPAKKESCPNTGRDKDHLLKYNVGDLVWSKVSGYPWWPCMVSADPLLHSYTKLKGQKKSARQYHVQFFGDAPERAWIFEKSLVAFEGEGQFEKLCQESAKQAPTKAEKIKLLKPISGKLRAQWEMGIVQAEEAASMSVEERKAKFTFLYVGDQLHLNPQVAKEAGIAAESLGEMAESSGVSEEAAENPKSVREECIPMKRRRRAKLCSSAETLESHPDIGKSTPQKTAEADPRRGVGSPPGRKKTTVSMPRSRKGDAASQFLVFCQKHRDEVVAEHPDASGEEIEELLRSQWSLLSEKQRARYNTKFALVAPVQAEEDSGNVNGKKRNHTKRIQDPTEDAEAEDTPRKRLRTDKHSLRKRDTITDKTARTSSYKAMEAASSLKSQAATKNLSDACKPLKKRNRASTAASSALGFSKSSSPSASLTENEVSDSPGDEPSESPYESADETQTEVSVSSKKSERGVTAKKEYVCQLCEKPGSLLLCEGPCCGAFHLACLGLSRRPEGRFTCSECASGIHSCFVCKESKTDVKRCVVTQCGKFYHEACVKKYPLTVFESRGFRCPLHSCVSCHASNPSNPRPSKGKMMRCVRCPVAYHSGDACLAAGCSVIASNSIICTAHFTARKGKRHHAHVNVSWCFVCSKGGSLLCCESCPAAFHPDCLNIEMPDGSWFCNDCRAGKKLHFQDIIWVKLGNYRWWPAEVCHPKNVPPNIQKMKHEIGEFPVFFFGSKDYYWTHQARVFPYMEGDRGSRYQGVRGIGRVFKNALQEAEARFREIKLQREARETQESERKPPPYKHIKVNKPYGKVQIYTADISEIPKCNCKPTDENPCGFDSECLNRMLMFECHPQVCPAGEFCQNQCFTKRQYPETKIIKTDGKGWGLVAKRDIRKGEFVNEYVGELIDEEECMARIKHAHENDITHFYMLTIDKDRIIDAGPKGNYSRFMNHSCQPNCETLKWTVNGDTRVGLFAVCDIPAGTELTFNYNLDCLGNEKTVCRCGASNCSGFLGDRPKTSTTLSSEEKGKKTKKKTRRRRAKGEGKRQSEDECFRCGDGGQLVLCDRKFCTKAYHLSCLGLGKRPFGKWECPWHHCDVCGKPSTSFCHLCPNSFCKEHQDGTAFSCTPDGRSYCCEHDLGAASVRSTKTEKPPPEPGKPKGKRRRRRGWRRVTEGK
Glyco luc inh: increase of ERlucT glycosylation luciferase signal, primary screen, N-linked glycosylation inhibitor project, D54 ERlucT cells, luminescence, set 2; D54 ERlucT glycosylation luciferase reporter, 24 h; percent of 100 nM tunicamycin response; reporter increase, % at 12.5 µM; hit rate 0.23% among 360,000;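 active = mean luciferase reporter signal, scaled so untreated is 0 and the glycosylation-blocking control 100, at or above a set limit in every replicate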;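 also: luciferase carries N-glycosylation sites so blocking glycosylation raises the light; 0% = median of neutral control wells and 100% = median of 100 nM tunicamycin wells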
CASP6 VEID inh: human caspase-6 inhibitors, primary screen, biochemical, VEID-R110 fluorescence, single point, set 2 | P55212 | purified caspase-6, Z-VEID-R110 cleavage fluorescence | inhibition, % at 12.5 µM | hit rate 0.53% among 350,000 | AID 686996, 2013;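 active = mean inhibition across replicates at least about 35%, with every replicate also reaching that limit, limit read from the data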;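 also: 0% = median of neutral control wells and 100% = no fluorescence left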
Alpha artifact: AlphaScreen signal interference with preloaded methylated product, dose response, artefact control for NSD2 inhibitor project, biochemical, cherry-picked samples | AlphaScreen artifact counterscreen, preloaded methylated H4 peptide | AC35, µM (top dose mostly 10 µM), without a hit: at the top dose activity change, negative = signal loss | hit rate 9.4% among 1,500 | shares compounds with NSD2 inh | AID 1053174, 2014; call rule not given here
* marks the source's active call; other numbers are inactive results; u = inconclusive; x = not tested or not shown.

SMILES | HDAC3 inhib | C-LANA FP | Keap1-Nrf2 PPI | NSD2 inh | Glyco luc inh | CASP6 VEID inh | Alpha artifact
CCC(=O)N1CC2(C1)[C@@H](c1ccccc1)[C@@H](CO)N2CC1CCOCC1 | x | x | x | x | x | 1 | x
Cn1c(=O)c2c(-c3ccccc3)n(Cc3cccnc3)cc2n(C)c1=O | 4 | 0 | 3 | 53* | 2 | x | -4%
CCCCn1nnc(NC(=O)c2ccco2)n1 | 7 | 0 | -1 | 123* | -1 | x | 3%
CCOC(=O)c1ccc(N=c2scc(C)n2CC)cc1 | -6 | 0 | -2 | 51* | -12 | -1 | -12%
COc1ccc(CCNC(=O)Nc2ccc3c(c2)c(=O)n(C)n3CC=C(C)C)cc1OC | x | x | x | 52* | 0 | 0 | -3%
NC(=S)NN=Cc1nccc2ccccc12 | x | -1 | 0 | 8 | -9 | 2 | x
C[C@@H]1CCCCO[C@H](CN(C)C(=O)CCCN(C)C)[C@@H](C)CN([C@H](C)CO)C(=O)c2cc(NC(=O)Nc3ccc(F)cc3)ccc2O1 | x | x | x | x | x | -2 | x
COc1cc2c(cc1O)[C@@H]1Cc3cc(OC)c(OC)cc3C(C2)N1C | -6 | -1 | -4 | x | 6 | 0 | x
CCOC(=O)CNC(=O)N1CCC(CCC(=O)N(C)Cc2ccccc2)CC1 | -8 | -2 | -3 | 65* | 1 | -1 | 4%
COc1ccccc1S(=O)(=O)N[C@@H]1CC[C@@H](CC(=O)N2CCOCC2)O[C@@H]1CO | x | x | x | x | x | 0 | x
C[C@H](CO)N1C[C@H](C)[C@H](CN(C)Cc2ccc(Oc3ccccc3)cc2)Oc2ccc(NC(=O)NC3CCCCC3)cc2C1=O | x | x | x | x | x | 4 | x
Cc1nc(-[n+]2nc(-c3ccncc3)nn2-c2ccccc2)sc1C | x | x | x | 69* | -6 | 16 | 2.1µM*
COCCNC(=O)Cc1c(C)c2c(cc(C)c3c(C)coc32)oc1=O | 5 | 3 | -1 | 51* | 1 | 0 | 3%
O=C(Nc1ccc(-c2ccccc2)cc1)[C@@H]1[C@@H](CO)[C@@H]2Cn3c(cccc3=O)[C@H]1N2Cc1cccnc1 | x | x | x | x | x | -2 | x
CCCc1[nH]n(-c2nc3ccccc3s2)c(=O)c1C=NCCCN(CC)CC | 10 | -2 | -6 | 54* | 0 | -47 | 1%
CC(=O)N(C)C[C@@H]1Oc2ncc(-c3ccccc3F)cc2C(=O)N([C@H](C)CO)C[C@H]1C | x | x | x | x | x | -7 | x
C[C@H]1CN([C@@H](C)CO)C(=O)c2cc(NC(=O)Nc3ccc(F)cc3)ccc2O[C@@H]1CN(C)Cc1ccc(-c2ccccc2)cc1 | x | x | x | x | x | -3 | x
CC(C)(C)OC(=O)NCCCC[C@H](NC(=O)c1nc[nH]c1C(=O)N1CCc2ccccc2C1)C(=O)OC(C)(C)C | u | -1 | -3 | x | 2 | -1 | x
CC(=O)Oc1cccc2c1C(=O)C1CC=CC(OC(C)=O)C1C2=O (stereo unspecified) | x | -4 | -1 | 69* | 12 | 7 | 8µM*
CCNCCNc1ccc(Cl)cc1[N+](=O)[O-] | -4 | -1 | -1 | 64* | -3 | x | -3%
CCN(CC)CCCN1C(=O)c2oc3ccccc3c(=O)c2C1c1cccc(OC)c1OC (stereo unspecified) | 1 | -2 | -1 | 15 | 1 | x | x
COc1cccc(C(C(=O)NC2CCCC2)N(C(=O)c2csnn2)C2CC2)c1 (stereo unspecified) | 5 | -1 | 0 | 99* | -4 | -2 | -2%
CNC(=S)NC(CC(=O)OC)c1ccc2c(c1)OCO2 (stereo unspecified) | 2 | 0 | -2 | 56* | 2 | -5 | -2%
COCCNC(=O)/C(C#N)=C/c1cc(Br)c(O)c(OC)c1 | 7 | -4 | -3 | -4 | 3 | 0 | x
Nc1ccc2c(c1)OCCOCCOCCOCCOCCO2 | 0 | -7 | -5 | 64* | 1 | 26 | 0%
SMILES | HDAC3 inhib | C-LANA FP | Keap1-Nrf2 PPI | NSD2 inh | Glyco luc inh | CASP6 VEID inh | Alpha artifact
C[C@@H]1CN([C@@H](C)CO)C(=O)c2cc(NC(=O)Nc3ccc(C(F)(F)F)cc3)ccc2O[C@@H]1CN(C)Cc1ccc(C(=O)O)cc1 | x | x | x | x | x | 0 | x
Cn1c(=O)cc2c3c(c(N4CCCCC4)ccc31)C(=O)c1ccccc1-2 | 6 | x | x | 71* | 28* | -1 | 7.8µM*
C=CCNC(=S)Nc1ccc2nsnc2c1 | 6 | 0 | -6 | 7 | 3 | x | x
Cc1nccn1CC1CCc2c(c3ccccc3n2C)C1=O (stereo unspecified) | 0 | -1 | -7 | x | 5 | 1 | x
C[C@@H]1CN([C@H](C)CO)C(=O)CCCn2nncc2CO[C@H]1CN(C)Cc1ccc2c(c1)OCCN2C | x | x | x | x | x | 8 | x
COc1ccc(NC(=S)Nc2ccc3nsnc3c2)cc1 | -1 | 1 | -6 | 137* | 1 | x | 1%
COc1ccccc1OCC(=O)Nc1ccccc1C(=O)N1CCCC1 | 0 | -1 | -6 | 80* | 0 | -1 | -3%
Cc1ccc(C(=O)Nc2ccccc2C(=O)N2CCCCC2C)cc1 (stereo unspecified) | x | -1 | -4 | 0 | -1 | 2 | x
CCN(c1ccccc1)S(=O)(=O)c1ccc(C(=O)NC2CCCCC2)cc1 | x | x | x | -10 | -3 | -1 | x
O=C(NCC1CC1)c1ccc(-n2ccnc2)c2ccoc12 | x | x | x | 63* | 0 | 5 | -3%
COc1ccccc1NC(=O)c1ccc(NC(=O)C2COc3ccccc3O2)cc1 (stereo unspecified) | 2 | 2 | 0 | 76* | -5 | 3 | 1%
CCN(CC)CCCNc1cc(C)nc2cc(-c3cccs3)nn12 | -9 | 1 | 0 | 62* | 9 | -3 | 1%
CCC1(c2ccccc2)CN(C)C1=O (stereo unspecified) | x | x | x | 0 | 2 | x | x
COc1c(/C=C2\SC(=Nc3ccccc3Cl)NC2=O)cccc1[N+](=O)[O-] | 0 | -1 | 0 | 7 | 4 | -1 | x
Cc1nc([N+](=O)[O-])c(C(=O)OCc2ccccc2F)n1C | 14 | 0 | -5 | 54* | -1 | 1 | -3%
Cc1c(N=NC2=C(O)CC(C)(C)CC2=O)c(=O)n(-c2ccccc2)n1C | -1 | -1 | -5 | 96* | 2 | 1 | -2%

Compound activity from PubChem BioAssay.
